The panel holds about 83,000 compounds, 20% with a hit somewhere; the sample as a whole holds those more often.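 Single-dose data. Exposure time 48 hours. Values below 10 considered active.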 Unmarked numbers belong to inactive results. Activity calls are given as the source filed them. Where a SMILES comes first, the peptide text is derived from it. Bridges are numbered along the chain shown (N, C = ends). [ ]: non-standard residue; d: D form. The star is where a group is joined. ξ: configuration not given here. ξNMePhe(4-NMe2) = CNC(Cc1ccc(N(C)C)cc1)C(=O)O; Picolinoyl(3-OH) = O=C(c1ncccc1O)*; ξPip(4-oxo) = O=C1CCNC(C(=O)O)C1; Phg = N[CH](C(=O)O)c1ccccc1; Abu = CC[CH](N)C(=O)O

For the assay, the system named is SW-620 colon. Briefly: NCI-60 one-dose screen, 48 h (100 = growth as untreated, 0 = no growth, -100 = all killed). The conditions noted are these: 10 µM. As to the method: Growth inhibition of the SW-620 human tumor cell line is measured as a screen for anti-cancer activity. Cells are grown in 96 well plates and exposed to the test compound for 48 hours. Compounds are tested at a single concentration, which is 10^-5 M for most compounds. The reported endpoint is percent growth (GI% or GIPRCNT), where numbers from 0 - 100% represent growth inhibition, and numbers from -100% - 0 represent cell death. For example, a value of 40 represents 60% growth inhibition. A value of 0 means no net growth occurred over the course of the experiment. A value of -40 indicates 40% of cells at the beginning of the experiment died by the end of the experiment. A value of -100 means all cells are dead at the end of the experiment.
NCI-60 Human Tumor Cell Lines Screen was performed using the standard one-dose NCI protocol, which is described in more detail at https://dtp.cancer.gov/discovery_development/nci-60/default.htm.
Compounds with GIPRCNT values below 10 were considered active. Activity score was based on GIPRCNT using the following formula: […]
Score is 0 for GIPRCNT values of 100 or above, 50 for GIPRCNT values of 0, and 100 for GIPRCNT values of -100.
With `Cc1cc(NC(=O)CSCC(=O)O)no1`, the growth is 102%.
As for `CSC[C@H](NC(=O)COc1cccc2cnccc12)C(=O)NC(Cc1ccccc1)C(O)C(=O)N1CSC[C@H]1C(=O)NC(C)(C)C` (stereo not given in full), the figure is 105%; as for `CNc1nc(NC)c2cn[nH]c2n1`, 106%.
As for `Cc1ccccc1N=C(c1ccccc1)C1C(=O)c2ccccc2C1=O`, the figure is 84.3%.
With `O=[N+]([O-])c1ccc(S(=O)(=O)NN=C2CCCCC2)cc1`, the growth was 114%.
Next, `C=CCNc1nnc(C)s1`: 107%.
As for `CN(C)C(C)(C)CC(C)(C)C`, the figure is 101%; as for `Cc1ccc(Cl)cc1NC(=O)N(C)CCO`, 137%; as for `c1ccc(/C(=N\N=C(/c2ccccc2)c2cccs2)c2cccs2)cc1`, 98%.
Take `CCC(C)(C)C1CCC(O)CC1` (stereo not given): the growth is 101%.
As for `COC(=O)c1cccc(Br)c1`, the figure is 114%.
Next, `CC1=C(/C=C/C(C)=C/C=C/C(C)=C/CO)C(C)(C)CCC1`: 109%; `c1ccc2c(c1)Sc1ccccc1S2`: 104%; `O=S(=O)(O)c1ccc(O)c2ccccc12`: 97.3%.
Next, `CCOC(=O)c1coc(C(=O)OCC)c1C(=O)OCC`: 113%; `Oc1ccc(O)cc1`: 112%.
As to `CCCCC/C=N/Nc1nc(C)cc(=O)[nH]1`, the growth is 104%.
As for `O=C1OC(=O)C2C1C1(Cl)C(Cl)=C(Cl)C2(Cl)C2C(=O)OC(=O)C21` (stereo not given), the figure is 113%.
As for `Cc1ccc(Cl)cc1N1C(=O)CC(Sc2ccccc2N)C1=O` (stereo not given), the figure is 108%.
On to `COC(=O)/C=C1\Sc2cc(F)ccc2NC1=O`, for which the growth is 127%.
As for `CC(C)OC(C(=O)O)c1ccccc1` (stereo not given), the figure is 103%; as for `CC1(C)Nc2cccc3c(N=Nc4ccc(N=Nc5ccccc5)c5ccccc45)ccc(c23)N1`, 89.4%; as for `CC(C)(C)n1nc(C2CC2)c(Br)c1NC(=O)c1ccccc1F`, 105%.
Next, `Cc1ccc(N)cc1[N+](=O)[O-]`: 100%; `O=[N+]([O-])c1ccc(Sc2ccncn2)c([N+](=O)[O-])c1`: 23%.
Take `c1c(-c2cc(C3CC3)[nH]n2)n[nH]c1C1CC1`: the growth was 102%.
As for `CC(C)C1CCCCC1O` (stereo not given), the figure is 107%; as for `O=C(NCO)c1ccccc1`, 103%; as for `CCOC(=O)CCCS(C)(=O)=O`, 105%.
Next, `COc1ccccc1NC(=O)C1=C(C)NC(C)=C(C(=O)Nc2ccccc2OC)C1c1cccc([N+](=O)[O-])c1`: 88%; `CCCC[P+](c1ccccc1)(c1ccccc1)c1ccccc1`: 64.5%; `CC1Cc2ccccc2O1` (stereo not given): 111%.
As for `CCC1NC(=O)C(NC(=O)c2ncccc2O)C(C)OC(=O)C(c2ccccc2)NC(=O)C2CC(=O)CCN2C(=O)C(Cc2ccc(N(C)C)cc2)N(C)C(=O)C2CCCN2C1=O` (stereo not given) (tested in a mixture with another compound) ({Picolinoyl(3-OH)}-T[Abu]P[ξNMePhe(4-NMe2)][ξPip(4-oxo)][Phg]; ester 1-C; configuration not given here), the figure is 68.3%.
Consider `CC1NC(=O)NC1CCCCCC(=O)O` (stereo not given), for which the growth was 105%.
As for `COc1ccc2c(NCCCCCCCCNc3c4ccccc4nc4cc(OC)ccc34)c3ccccc3nc2c1`, the figure is -100% (active); as for `N#CSc1cc(S(N)(=O)=O)ccc1N`, 107%.
Next, `C#CC(C)(O)c1ccc(Cl)cc1` (stereo not given): 109%.
As for `O=C(OCC(O)C1OC(c2ccccc2)OC(COC(=O)c2ccccc2)C1O)c1ccccc1` (stereo not given), the figure is 109%.
`CCCC(=O)Nc1ccc2c(c1)CN1C(=O)c3ccccc3C1=N2`: the growth is 105%.
As for `COC(=O)C(C)Oc1ccc(OC#N)cc1` (stereo not given), the figure is 95.6%.
